Compound activity from PubChem.
The sample as a whole holds a higher share of hits than the screen did.
Tgondii IFNg: T. gondii growth inhibition with IFN-gamma, primary screen, cell-based. activity change, negative = inhibition, % (concentration not given with the values). Toxoplasma gondii growth in IFN-gamma-treated host cells; stronger effect = lower value. 69,000 compounds, 3.8% hits. AID 1259416, 2018; in the data active = activity change below about -70%, passing the limit was not always enough;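 also: host cells are HeLa cells infected with Toxoplasma gondii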
* marks the source's active call; other numbers are inactive results.

SMILES | Tgondii IFNg
Cc1ccc(C(=O)Nc2ccc(-n3nc(C(F)(F)F)cc3-c3cccs3)cc2)cc1 | 68.7
Cc1ccc(-c2coc(-c3ccc(NC(=O)Nc4ccc(F)cc4F)cc3)n2)c(C)c1 | 3.1
COc1ccc2c3c(n(C)c2c1)[C@@H](CO)N(C(=O)Nc1ccc(F)cc1)CC31CCN(Cc2ccccn2)CC1 | -37.3
CCOc1cccc(C2c3[nH]c4ccccc4c3CCN2C(=O)c2ccco2)c1 (centres undefined) | -109.4*
Cc1cnn(CC(=O)NC(CCc2ccccc2)c2ccc3c(c2)OCCO3)c1 (centres undefined) | -1.4
CCOC(C)c1ccc(-c2nccc(OC)n2)cc1 (centres undefined) | 41.0
CNC(=O)c1ccc(C2CCCN2C(=O)c2cc(CC(C)C)nn2C)s1 (centres undefined) | -3.6
CN(C)C1CCN(C(=O)c2cc(-c3ccn(C4CCCC4)n3)n3ccccc23)CC1 | 6.8
Cn1cc(CCNC(=O)c2cn[nH]c2-c2ccccc2)c2cc(Cl)ccc21 | 16.0
COc1cccc(N2CC(C(=O)N3CCC(O)(Cn4ccnc4C)CC3)CC2=O)c1 (centres undefined) | 108.3
Cc1nc(Nc2ncc(C(=O)Nc3c(C)cccc3Cl)s2)cc(N2CCN(CCO)CC2)n1 | -76.6*
Cc1cc(C(=O)NCCN2CCCC(C)C2)n[nH]1 (centres undefined) | -48.8
C[C@@H]1CN([C@H](C)CO)C(=O)c2ccccc2-c2ccccc2CO[C@H]1CN(C)C(=O)Nc1ccc(-c2ccccc2)cc1 | -76.0*
Cc1ccc(NC(=O)C(=O)NCCc2sc(-c3cccc(F)c3)nc2C)cc1F | 50.8
Cc1nonc1-c1csc(NC(=O)Cc2csc(-c3ccccc3)n2)n1 | -5.8
CCc1ccc(S(=O)(=O)c2cnc(N3CCC(C(N)=O)(N4CCCCC4)CC3)nc2N)cc1 | -78.4*
COc1cccc(CNC(=O)Cn2c(=O)ccc3cc(S(=O)(=O)N4CCC(C)CC4)ccc32)c1 | -80.1*
COc1ccc2c(c1)NC1(CCN(C(=O)Nc3ccc(Br)c(C)c3)CC1)c1cccn1-2 | 66.4
CN1CCC2(CCOCC2NC(=O)c2ccccc2)CC1 (centres undefined) | -0.6
Nc1nc(=S)c2[nH]cnc2[nH]1 | -86.7*
CSc1cccc(Nc2nc(-c3nnc(-c4ccccc4)o3)nc3ccccc23)c1 | -18.7
O=C(c1ccc2c(c1)OCO2)N1CC[C@@H]2[C@H](CO)Nc3ccc(C#Cc4ccccc4)cc3[C@@H]21 | -36.5
COc1cc2c(c(OC)c1OC)-c1c(cc3c(c1OC)OCO3)C[C@H](C)[C@@H](C)C2 | -8.5
O=C(CCS(=O)(=O)c1ccc(Cl)c(Cl)c1)OCC(=O)c1ccccc1 | 3.2
COc1ccc(CCc2nc(CC(=O)Nc3cc(C)ccc3C)no2)cc1 | 14.3
SMILES | Tgondii IFNg
Cc1ccc(S(=O)(=O)N2CCC3(CC2)NCCN=C3NCc2ccc(F)cc2)c(C)c1 | 0.4
Fc1ccc(CN2CCCC(OCc3cccnc3)C2)c(F)c1F (centres undefined) | 2.9
CCn1cc(S(=O)(=O)NCC2(c3ccccc3)CCOCC2)c(C)n1 | 37.2
Cc1[nH]c(-c2ccccc2)nc1C(=O)N1CCC(O)(CO)CC1 | 5.4
O=C1CCC2(CCN1)CCN(c1ncc(Cl)cn1)CC2 | 8.5
O=C(c1ccccc1)N1CCC2(CC1)Nc1ccc(Cl)cc1-n1cccc12 | 6.4
Cc1cnc(N2CCOCC3(CCN(c4ccccn4)C3)C2)nc1 (centres undefined) | 146.8
Cc1cc(Nc2ccc(C(=O)O)cc2)nc(N)n1 | 68.2
CC(=O)c1c(C)nc(-c2ccc(C(F)(F)F)cc2)nc1SCc1ccccc1 | -77.8*
Cc1cc(Cl)ccc1NC(=O)Cn1ncc2c(N3CCN(c4ccccn4)CC3)ncnc21 | 64.0
Cc1nc([C@@H]2C[C@H]3CCN(C(=O)c4cccs4)C[C@@H]3O2)no1 | -40.5
Cc1nc(-c2cc(C(=O)CCN3CCOCC3)c3ccccn23)cn1C | -33.7
Cc1ccc(-c2coc(-c3ccc(NS(=O)(=O)c4ccc(C(C)(C)C)cc4)cc3)n2)c(C)c1 | -37.7
C=CCC(Nc1ccc(OC)cc1)c1ccco1 (centres undefined) | 38.8
Cn1ccnc1-c1cnc(NCc2ccccn2)nc1-c1ccco1 | 26.2
Cc1ccc(OCCN(C)Cc2ccnc(C(C)C)n2)c(C)c1 | 6.9
COc1ccc(-c2nnc(-c3nc(Nc4cccc(Br)c4)c4ccccc4n3)o2)cc1 | 25.0
